These results are taken from PubChem BioAssay (Tox21).

For assay [1], the target named is Aromatase (Homo sapiens) (UniProt P11511). Nature of the assay: qHTS assay to identify aromatase inhibitors (AID 743083). Further: nearly all actives have a fitted effect of over 55% in size. Further: potency means the concentration at half of the fitted maximal effect. A general note: qHTS replaces the single test concentration by a dilution series.
In assay [2] the target is Aryl hydrocarbon receptor (Homo sapiens) (UniProt P35869). Nature of the assay: qHTS assay to identify small molecule that activate the aryl hydrocarbon receptor (AhR) signaling pathway (AID 743085). Further: nearly all actives have a fitted effect of over 15% in size. Further: potency means the concentration at half of the fitted maximal effect.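 On activation: HG2L7.5c1 human HepG2 liver cells with stably integrated DRE-driven firefly reporter; series mostly up to about 70 µM.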 In a few lines: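 AhR agonist activity is inferred from enhanced light output of a DRE-controlled firefly luciferase reporter in HepG2 cells, measured with ONE-Glo following 24 h treatment at 37C.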
Sequence of Aryl hydrocarbon receptor (Homo sapiens) (P35869 whole entry, looked up): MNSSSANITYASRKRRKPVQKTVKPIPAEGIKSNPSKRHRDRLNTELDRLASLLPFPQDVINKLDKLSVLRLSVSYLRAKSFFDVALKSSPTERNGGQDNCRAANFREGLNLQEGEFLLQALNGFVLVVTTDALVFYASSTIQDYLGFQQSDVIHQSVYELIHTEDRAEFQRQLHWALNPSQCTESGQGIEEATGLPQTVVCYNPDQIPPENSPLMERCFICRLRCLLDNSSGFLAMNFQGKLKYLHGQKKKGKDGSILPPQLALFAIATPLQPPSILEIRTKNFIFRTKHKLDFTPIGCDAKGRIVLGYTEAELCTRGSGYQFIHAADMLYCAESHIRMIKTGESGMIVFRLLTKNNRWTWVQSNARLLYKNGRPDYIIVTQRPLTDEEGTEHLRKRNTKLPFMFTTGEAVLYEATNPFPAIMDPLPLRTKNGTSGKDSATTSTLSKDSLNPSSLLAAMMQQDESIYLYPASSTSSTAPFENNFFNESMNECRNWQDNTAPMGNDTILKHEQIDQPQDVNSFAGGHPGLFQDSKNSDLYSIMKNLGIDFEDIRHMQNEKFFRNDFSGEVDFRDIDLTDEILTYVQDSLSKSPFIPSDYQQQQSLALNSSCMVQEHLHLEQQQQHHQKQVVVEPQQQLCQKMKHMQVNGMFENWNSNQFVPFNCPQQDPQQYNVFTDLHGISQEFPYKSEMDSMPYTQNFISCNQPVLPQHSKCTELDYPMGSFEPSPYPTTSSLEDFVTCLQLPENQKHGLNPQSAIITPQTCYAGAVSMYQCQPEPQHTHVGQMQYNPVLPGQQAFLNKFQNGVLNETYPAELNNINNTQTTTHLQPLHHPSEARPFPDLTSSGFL

Assay [3] can be described thus: qHTS assay to test for compound auto fluorescence at 535 nm (green) in HepG2 cells (AID 720675).
A short description of assay [4]: qHTS assay to test for compound auto fluorescence at 535 nm (green) in HEK293 cells (AID 720680).
Assay [5] is described as follows: qHTS assay to test for compound auto fluorescence at 460 nm (blue) in HEK293 cell free culture (AID 720681). The procedure, abridged:
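Blue fluorescence (Ex 405/Em 460 nm, triamterene-equivalent) was read immediately after pin transfer of compound or DMSO into medium (DMEM, 10% FBS) without cells.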

Assay [6] in a line: qHTS assay to test for compound auto fluorescence at 535 nm (green) in HEK293 cell free culture (AID 720682). The procedure, abridged: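 Green-channel intensity (Ex/Em 485/535 nm) was recorded from compound-treated wells containing only DMEM with 10% FBS. Fluorescein provided the equivalency standard.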
Assay [7] is described as follows: qHTS assay to test for compound auto fluorescence at 590 nm (red) in HEK293 cell free culture (AID 720683). In a few lines: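 Red-channel autofluorescence of compounds in culture medium (DMEM, 10% FBS), no cells, measured at 540/590 nm. Rose Bengal sodium is the reference fluorophore for equivalence.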
Assay [8] is described as follows: qHTS assay to test for compound auto fluorescence at 590 nm (red) in HepG2 cell free culture (AID 720684). The procedure, abridged: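 Steps: dispense MEM/10% FBS medium, no cells; pin compound or DMSO vehicle; read red channel, Ex/Em 540/590 nm. Output given as Rose Bengal sodium equivalents.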
A short description of assay [9]: qHTS assay to test for compound auto fluorescence at 460 nm (blue) in HepG2 cell free culture (AID 720685). The procedure, abridged:
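Compound (23 nL) or DMSO pinned into cell-free MEM with 10% FBS; blue fluorescence read at 405/460 nm excitation/emission, expressed as auto-fluorescence equivalency to triamterene.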

Assay [10] can be described thus: qHTS assay to test for compound auto fluorescence at 535 nm (green) in HepG2 cell free culture (AID 720686).
The test system of assay [11] is thyroid hormone receptor (rat, GH3 cells). The assay can be described thus: qHTS assay to identify small molecule agonists of the thyroid receptor (TR) signaling pathway (AID 743066; calls by dose curve).
Assay [12] in a line: qHTS assay for small molecules that induce genotoxicity in human embryonic kidney cells expressing luciferase-tagged ATAD5 - cell viability (AID 651634; calls by dose curve; further: nearly all actives have a fitted effect of over 25% in size). In a few lines:
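HEK293T cells expressing luciferase-tagged ATAD5 were exposed to compound or DMSO for 15.5 hr at 37C, 5% CO2. Viability was then read as live-cell protease activity by CellTiter-Fluor fluorescence after 30 min at 37C.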

Assay [13] in a line: qHTS assay for small molecule disruptors of the mitochondrial membrane potential - cell viability (AID 720634; calls by dose curve;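 further: human HepG2 liver cancer cells; series mostly up to about 83 µM; nearly all actives have a fitted effect of over 20% in size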). The procedure, abridged:
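HepG2 cells seeded overnight at 37 C, then exposed to compound or DMSO for 1 hr at 37 C, 5% CO2. m-MPI dye added, then CellTiter-Glo for 30 min at room temperature; viability read as ATP luminescence.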

Assay [14] can be described thus: qHTS assay to identify small molecule antagonists of the androgen receptor (AR) signaling pathway using the MDA cell line - cell viability counter screen (AID 743041; further: nearly all actives have a fitted effect of over 45% in size). The procedure, abridged: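 Cells were plated at 3,000 per well and left 5 h. Compounds in DMSO were then pinned in, followed by R1881. After 16 h at 37C, CellTiter-Fluor fluorescence gave viability.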

The nature of assay [15]: qHTS assay to identify small molecule antagonists of the estrogen receptor alpha (ER-alpha) signaling pathway - cell viability counter screen (AID 743074; calls by dose curve;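 further: HEK293 cells carrying ER-alpha-UAS-bla reporter stimulated with 17beta-estradiol; nearly all actives have a fitted effect of over 45% in size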).
Assay [16] can be described thus: qHTS assay to identify small molecule antagonists of the estrogen receptor alpha (ER-alpha) signaling pathway using the BG1 cell line - cell viability counter screen (AID 743081).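 Further: compound given together with 17beta-estradiol as the ER stimulus; series mostly up to about 70 µM; nearly all actives have a fitted effect of over 45% in size.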
Assay [17] in a line: qHTS assay to identify small molecule that activate the aryl hydrocarbon receptor (AhR) signaling pathway - cell viability counter screen (AID 743086). Further: series mostly up to about 70 µM; nearly all actives have a fitted effect of over 45% in size. The procedure, abridged: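 Cytotoxicity counter screen: CellTiter-Fluor signal (30 min, 37 C) in 4000 HepG2 cells/well carrying the DRE-luciferase reporter, following 24 h compound exposure at 37 C.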
Assay [18] is described as follows: qHTS assay to identify small molecule phospholipidosis (PLD) inducers (AID 1259344; active means well fitted curve in the direction sought with a large enough effect; an effect the other way counts as inactive or inconclusive). In a few lines:
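Phospholipidosis is scored by imaging LipidTOX-stained pits in HepG2 cells exposed to compound for 24 h at 37 C; pit counts and integrated intensities per well and per cell serve as outputs.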

The nature of assay [19]: qHTS assay to identify aromatase inhibitors - cell viability counter screen (AID 743084).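 Further: cells stimulated with testosterone during compound exposure; nearly all actives have a fitted effect of over 55% in size.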
Assay [20] has as its target Nuclear receptor subfamily 1 group I member 2 (Rattus norvegicus) (UniProt Q9R1A7). Nature of the assay: Rat pregnane X receptor (rPXR) activation by small molecules, qHTS assay (AID 1346983). Further: nearly all actives have a fitted effect of over 20% in size. As to conditions: rPXR luciferase reporter cells, One-Glo luminescence, 24 h; max activation: active compounds read high. In a few lines: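 Luminescent readout (One-Glo luciferase, 30 min room temperature) followed 24 hr compound treatment at 37 C of rPXR cells plated 2,000 per well and preincubated 5hr; qHTS format with compounds delivered in DMSO.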

Unmarked numbers belong to inactive results. Results filed as inconclusive are left out. Activity calls are given as the source filed them. Unless noted, the call rests on the fitted dose curve; in most records, active means well fitted curve in the direction sought with a large enough effect in the repeat runs; inconclusive means weak or mixed curves; inactive means no such curve, though single readings can be large; an effect the other way counts as inactive or inconclusive.
On the % scale 0 is the no-effect control and ±100 the full control effect.

Sequence of Aromatase (Homo sapiens) (P11511 whole entry, looked up): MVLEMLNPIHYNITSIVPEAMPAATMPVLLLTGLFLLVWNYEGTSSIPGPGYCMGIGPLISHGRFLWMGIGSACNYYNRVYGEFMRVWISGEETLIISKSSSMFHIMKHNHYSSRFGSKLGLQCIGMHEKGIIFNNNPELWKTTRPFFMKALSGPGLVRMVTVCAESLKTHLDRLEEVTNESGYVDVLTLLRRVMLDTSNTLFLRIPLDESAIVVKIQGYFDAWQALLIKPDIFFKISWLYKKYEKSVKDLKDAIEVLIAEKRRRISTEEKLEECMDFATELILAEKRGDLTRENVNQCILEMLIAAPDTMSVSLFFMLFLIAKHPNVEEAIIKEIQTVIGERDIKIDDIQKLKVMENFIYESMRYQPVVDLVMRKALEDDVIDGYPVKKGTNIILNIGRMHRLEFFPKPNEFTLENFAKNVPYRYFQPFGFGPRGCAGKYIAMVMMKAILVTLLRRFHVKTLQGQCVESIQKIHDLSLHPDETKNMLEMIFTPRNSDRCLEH
Sequence of Nuclear receptor subfamily 1 group I member 2 (Rattus norvegicus) (Q9R1A7 whole entry, looked up): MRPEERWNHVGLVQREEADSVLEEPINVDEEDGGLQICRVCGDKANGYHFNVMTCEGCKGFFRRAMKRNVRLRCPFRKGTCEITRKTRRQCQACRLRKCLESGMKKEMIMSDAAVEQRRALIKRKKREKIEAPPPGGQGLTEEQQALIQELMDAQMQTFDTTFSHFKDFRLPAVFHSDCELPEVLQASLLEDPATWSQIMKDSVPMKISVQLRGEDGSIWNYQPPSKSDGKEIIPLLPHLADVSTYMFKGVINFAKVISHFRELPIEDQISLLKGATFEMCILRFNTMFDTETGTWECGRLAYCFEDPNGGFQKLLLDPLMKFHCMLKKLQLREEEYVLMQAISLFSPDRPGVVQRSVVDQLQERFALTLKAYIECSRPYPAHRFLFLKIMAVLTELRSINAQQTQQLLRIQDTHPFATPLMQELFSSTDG

For the compound `Cc1ccc([N+](=O)[O-])cc1N`, in assay [1], the Potency result was “inactive”. Further, in [2], the Potency was 61.1 µM (active).
The corresponding values for `CCCCCCCCCc1ccc(OCCOCCO)cc1` are 21.1 µM (active) and “inactive”.
The matching figures for `Cc1cc([N+](=O)[O-])ccc1N`: “inactive” and “inactive”.
For `Cc1ccc(O)cc1C`, the Potency result in assay [3], in [4], in assay [5], in assay [6], in assay [9] and in [10] was “inactive” in each case. The Potency result in assay [11] and in assay [1] was “inactive” throughout. For the same compound, the call in assay [7] and in [8] was inactive.
In the case of `CNc1ccccc1`, in assay [2], the Potency entry was “inactive”.
Turning to `N#CCCNCCC#N`, the Potency entry in [1] and in [2] was “inactive” in each case.
On to `Nc1ccc(N)c2ccccc12`, for which the Potency in assay [1] was 3.06 µM (active); in assay [2], 0.968 µM (active).
On to `NC(=Nc1ccccc1)Nc1ccccc1`, for which the Potency in assay [1] was 23.7 µM (active).
Consider `Cc1cccc(C)c1`, for which the Potency result in assay [1] and in assay [2] was “inactive” in each case.
As to `c1ccc2c(c1)ccc1ncccc12`, the Potency entry in assay [1] and in assay [2] was “inactive” in each case.
As for `N#CC1(O)CCCCC1`, the Potency entry in [1] was “inactive”.
`O=C1OC(=O)c2c(Br)c(Br)c(Br)c(Br)c21`: the Potency entry in assay [1] and in [2] was “inactive” in each case.
Take `O=C(O)/C=C\C(=O)O`: the Potency result in assay [12], in assay [13], in assay [3], in [4], in assay [5] and in [6] was “inactive” in each case. Moreover, the Potency entry in assay [9], in [10], in assay [14], in assay [11], in assay [15] and in [16] was “inactive” each time. In addition, the Potency result in assay [17] and in assay [18] was “inactive” in each case. For the same compound, the result in [7] and in assay [8] was inactive.
In the case of `O=C(O)/C=C/C(=O)O`, the Potency result in assay [12], in assay [13], in [3], in assay [4], in [5] and in assay [6] was “inactive” in each case. For the same compound, the Potency result in [9], in assay [10], in assay [14], in assay [11], in assay [15] and in assay [16] was “inactive” each time. The Potency entry in [17] is “inactive”. Further, the call in [7] and in assay [8] was inactive.
For `ClC(Cl)(Cl)c1ccc(C(Cl)(Cl)Cl)cc1`, the Potency result in assay [1] and in [2] was “inactive” throughout.
As for `O=P(OC(CCl)CCl)(OC(CCl)CCl)OC(CCl)CCl`, the Potency result in [2] is “inactive”.
On to `O=[N+]([O-])c1ccccc1Cl`, for which the Potency entry in assay [3], in assay [4], in assay [5], in assay [6], in [9] and in assay [1] was “inactive” in each case. Moreover, the Potency result in assay [2] was “inactive”. The result in assay [7] and in assay [8] was inactive.
Take `Clc1nc(Cl)c(Cl)c(Cl)c1Cl`: the Potency entry in assay [1] was “inactive”.
On to `Cc1ccc2ccccc2c1C`, for which the Potency entry in assay [3], in assay [4], in assay [5], in [6], in assay [9] and in assay [10] was “inactive” throughout. In addition, the call in assay [7] and in assay [8] was inactive.
Consider `c1cc2c(c(NC3=NCCN3)c1)CCCC2`, for which the Potency result in [12], in [13], in [3], in assay [4], in assay [5] and in assay [6] was “inactive” in each case. In addition, the Potency entry in assay [9], in assay [10], in assay [14], in assay [11], in assay [15] and in [16] was “inactive” each time. The Potency entry in assay [1], in [19], in assay [17] and in assay [18] was “inactive” in each case. For the same compound, the outcome in [7] and in [8] was inactive. For the same compound, the max activation in assay [20] was -5.45%.
Regarding `C[C@]12CC[C@H]3[C@@H](CCC4=C(O)C(=O)CC[C@@H]43)[C@@H]1CC[C@@H]2OC(=O)CCC1CCCC1`, the Potency entry in assay [12], in [13], in [3], in [4], in assay [5] and in [6] was “inactive” throughout. Besides, the Potency entry in [9], in [10], in assay [14], in assay [11], in assay [15] and in assay [16] was “inactive” in each case. The Potency result in [1], in assay [19], in [2], in [17] and in [18] was “inactive” throughout. Further, the call in [7] and in assay [8] was inactive. Also, the max activation in [20] is -2.22%.
